This passage reports outcome and AC50 results from PubChem BioAssay (EPA / NIEHS).

Values joined by “and” are separate entries in the source; they are usually repeats but may differ in a detail not shown here. Equal entries are not always repeated. Results filed as inconclusive are left out. A structure can be active in one record and inactive in another. Active and inactive are the calls of the source. The calls were made as follows, unless noted: active = hit-call score of the fitted dose curve at least 0.9, where 1 is the maximum; inconclusive = response in the unintended direction; inactive = score below 0.9.

Assay [1] concerns Sodium/Iodide Symporter (NIS), SLC5A5 (gene 6528). As to the kind of experiment: CPHEA_Stoker_NIS_Inhibition_RAIU: CPHEA's Radioactive Iodide Uptake (RAIU) Assay for Sodium/Iodide Symporter (NIS) Inhibition, Stoker and Laws Labs (AID 2283841). The gist of the method: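 HEK293T cells stably expressing human NIS (hNIS-HEK293T-EPA) were exposed to test chemicals at 0.001–100uM (0.5% final DMSO) with 125I at a final 329pM in HBSS/10mM HEPES pH 7.4. After 2 hours at room temperature and ice-cold washes, intracellular 125I was counted as CPM and normalized to DMSO wells.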

The nature of assay [2]: CPHEA_Stoker_NIS_Cytotoxicity: Cytotoxicity Assessment for CPHEA's Radioactive Iodide Uptake (RAIU) Assay for Sodium/Iodide Symporter (NIS) Inhibition, Stoker and Laws Labs (AID 2283897).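 As to AC50: active means loss of ATP signal versus DMSO meaning cytotoxicity.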 Put shortly: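 hNIS-HEK293T-EPA human kidney cells were exposed for 2 hours at room temperature to test chemicals (0.001–100uM, 0.5% final DMSO) in HEPES-buffered HBSS, pH 7.4. Viability was read as ATP content by luciferase bioluminescence, loss of signal versus DMSO.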

The nature of assay [3]: CEETOX_H295R_11DCORT_noMTC: CeeTox H295R High-throughput Steroidogenesis Assay for 11-Deoxycortisol (11DCORT), maximum tolerated concentration (MTC) filtered results only (AID 2283911; active = hit-call score of the fitted dose curve at least 0.9, where 1 is the maximum; inactive = score below 0.9). As to conditions: actives raise or lower the signal. The gist of the method: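 Forskolin-primed (10 uM, 48 h) H295R adrenal cells are dosed for 48 h at 0.1% DMSO; medium 11-deoxycortisol is quantified by LC-MS/MS against a 7-point standard curve, with activity fitted in both directions versus DMSO.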

Assay [4] is described as follows: CEETOX_H295R_OHPREG_noMTC: CeeTox H295R High-throughput Steroidogenesis Assay for OH-Pregnenolone (OHPREG), maximum tolerated concentration (MTC) filtered results only (AID 2283912; active = hit-call score of the fitted dose curve at least 0.9, where 1 is the maximum; inactive = score below 0.9). As to conditions: actives raise or lower the signal. Put shortly:
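Readout is HPLC-MS/MS quantification of 17alpha-hydroxypregnenolone released by forskolin-stimulated H295R cells over 48 h of chemical exposure, DMSO as baseline.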

Assay [5] concerns frog Androgen Receptor (AR), gene 399456. As to the kind of experiment: ATG_frAR_XSP2: Attagene TRANS-FACTORIAL Multi-Species (XSP2) HepG2 Assay for frog Androgen Receptor (AR) (AID 2283824).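 Also: reporter mRNA from GAL4-UAS units driven by Xenopus AR-Gal4 chimera; actives raise reporter signal above DMSO so AC50 reflects agonist-like induction.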 Put shortly:
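Reporter transcript induction, read by RT-PCR with fluorescent capillary electrophoresis, in human liver HepG2 cells carrying an exogenous Xenopus AR-Gal4 fusion and GAL4-driven reporters; chemical exposure 24 hours, activity scored upward against DMSO controls.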

Assay [6] deals with Estrogen receptor (Homo sapiens) (UniProt P03372). As to the kind of experiment: ATG_hERa_XSP2: Attagene TRANS-FACTORIAL Multi-Species (XSP2) HepG2 Assay for human Estrogen Receptor (ERa) (AID 2283827). The gist of the method: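 Trans-activation of exogenous human ERa-Gal4 chimera read in HepG2 as reporter transcript after 24 h exposure; medium included 3 nM 6-alpha-fluorotestosterone and 1.5 nM norgestrel. Quantified by RT-PCR with capillary electrophoresis, positive-direction fitting against DMSO.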

Assay [7] concerns frog Estrogen Receptor (ER2), gene 100174814. As to the kind of experiment: ATG_frER2_XSP2: Attagene TRANS-FACTORIAL Multi-Species (XSP2) HepG2 Assay for frog Estrogen Receptor (ER2) (AID 2283828). The gist of the method: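 Induction of reporter mRNA, baseline set by DMSO, is the endpoint. The panel was run in transfected HepG2 cells over 24 h, with 3 nM 6-alpha-fluorotestosterone and 1.5 nM norgestrel present to stimulate androgen receptor.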

In assay [8] the target is Peroxisome proliferator-activated receptor gamma (Homo sapiens) (UniProt P37231). As to the kind of experiment: ATG_hPPARg_XSP2: Attagene TRANS-FACTORIAL Multi-Species (XSP2) HepG2 Assay for human Peroxisome Proliferator-activated Receptor gamma (PPARg) (AID 2283829).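 Also: actives raise reporter mRNA above DMSO so AC50 reflects PPARg activation.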 Put shortly:
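Human HepG2 cells carried transiently transfected Gal4 reporter units and were treated with chemical for 24 h alongside androgen-receptor stimulants (3 nM 6-alpha-fluorotestosterone, 1.5 nM norgestrel). Reporter transcripts were detected by RT-PCR with capillary electrophoresis, analysed in the positive direction against DMSO.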

Assay [9] has as its target mouse Peroxisome Proliferator-activated Receptor gamma (PPARg), Pparg (gene 19016) (UniProt P37238). As to the kind of experiment: ATG_mPPARg_XSP2: Attagene TRANS-FACTORIAL Multi-Species (XSP2) HepG2 Assay for mouse Peroxisome Proliferator-activated Receptor gamma (PPARg) (AID 2283830).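 Also: hits are gains in reporter mRNA above DMSO so AC50 marks activation.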 The gist of the method:
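Multiplexed TRANS reporter readout: after 24 h chemical exposure of transfected HepG2 cells (with 3 nM 6-alpha-fluorotestosterone, 1.5 nM norgestrel present), RNA reverse-transcribed, amplified, 6-FAM-labelled and resolved by capillary electrophoresis; mouse PPARg-Gal4 induction scored against DMSO.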

For assay [10], the target named is Nuclear receptor subfamily 1 group I member 2 (Mus musculus) (UniProt O54915). As to the kind of experiment: ATG_mPXR_XSP2: Attagene TRANS-FACTORIAL Multi-Species (XSP1) HepG2 Assay for mouse Pregnane X Receptor (PXR) (AID 2283831). The gist of the method:
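Fluorescence signals from capillary electrophoresis of RT-PCR-amplified reporter mRNA give the readout, gain-of-signal versus DMSO. Transfected HepG2 cells, 24 h dosing, medium contained 3 nM 6-alpha-fluorotestosterone and 1.5 nM norgestrel.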

In assay [11] the target is zebrafish Thyroid Hormone Receptor alpha (TRa), thraa (gene 30670) (UniProt Q98867). As to the kind of experiment: ATG_zfTRa_XSP2: Attagene TRANS-FACTORIAL Multi-Species (XSP1) HepG2 Assay for zebrafish Thyroid Hormone Receptor alpha (TRa) (AID 2283832).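 Also: actives raise zebrafish TRa-Gal4 reporter transcript above DMSO baseline.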 The gist of the method: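 Chimeric zebrafish TRa-Gal4 activity read in transfected human HepG2 as GAL4-UAS reporter transcripts, 24 h post-dose, via RT-PCR with labeled primer extension and capillary electrophoresis. Medium also carries 3 nM 6-alpha-fluorotestosterone and 1.5 nM norgestrel; DMSO baseline.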

For assay [12], the system named is turtle Thyroid Hormone Receptor, alpha (TRa), gene 101949057. As to the kind of experiment: ATG_trTRa_XSP2: Attagene TRANS-FACTORIAL Multi-Species (XSP1) HepG2 Assay for turtle Thyroid Hormone Receptor, alpha (TRa) (AID 2283834).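 Also: hits raise reporter mRNA over the DMSO baseline so AC50 marks activators.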 The gist of the method: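 Multiplexed TRANS reporter assay; HepG2 carrying NR-Gal4 constructs treated 24 h. mRNA of the GAL4-UAS reporter quantified via labelled RT-PCR fragments on a genetic analyzer, vs DMSO negative control.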

A short description of assay [13]: ATG_M_61_XSP2: Attagene TRANS-FACTORIAL Multi-Species (XSP2) HepG2 Assay for M61 Transcription Factor (Internal Marker) (AID 2283835; active = hit-call score of the fitted dose curve at least 0.9, where 1 is the maximum; inactive = score below 0.9;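 also: active means a rise in signal above the DMSO baseline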). The gist of the method: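 Signal was mRNA induction detected as fluorescence after RT-PCR and capillary electrophoresis, analysed in the gain direction with DMSO as baseline. HepG2 cells transiently carrying reporter constructs received chemicals for 24 h.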

The target in assay [14] is zebrafish Thyroid Hormone Receptor beta (TRb), thrb (gene 30607) (UniProt Q9PVE4). As to the kind of experiment: ATG_zfTRb_XSP2: Attagene TRANS-FACTORIAL Multi-Species (XSP1) HepG2 Assay for zebrafish Thyroid Hormone Receptor beta (TRb) (AID 2283836). Put shortly: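 Reporter transcripts measured by RT-PCR, 6-FAM labelling, HpaI digestion and capillary electrophoresis after 24 h chemical exposure. Human HepG2 cells carry an exogenous zebrafish TRb-GAL4 chimera; medium included 3 nM 6-alpha-fluorotestosterone plus 1.5 nM norgestrel.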

The nature of assay [15]: ATG_XTT_Cytotoxicity_XSP2: Cytotoxicity Assessment in the Attagene TRANS-FACTORIAL Multi-Species (XSP2) HepG2 Assay (AID 2283837). The gist of the method: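 XTT-based cell number read-out in human HepG2 liver cells carrying transfected reporter units, measured 24 h after chemical dosing. Activity is signal loss versus DMSO baseline.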
For assay [16], the target named is human Thyroid hormone Receptor alpha (TRa), THRA (gene 7067) (UniProt P10827). As to the kind of experiment: ATG_hTRa_XSP2: Attagene TRANS-FACTORIAL Multi-Species (XSP2) HepG2 Assay for human Thyroid hormone Receptor alpha (TRa) (AID 2283838). Put shortly: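 Reporter transcripts were read by RT-PCR with fluorescent primer extension, HpaI digestion and capillary electrophoresis. These came from HepG2 cells carrying multiplexed TRa-Gal4 TRANS constructs, harvested 24 hours after dosing. The medium also held 6-alpha-fluorotestosterone (3 nM) and norgestrel (1.5 nM), and increases were fitted against DMSO.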

The target of assay [17] is frog Thyroid hormone Receptor alpha (TRa), thra-a (gene 397942) (UniProt P15204). As to the kind of experiment: ATG_frTRa_XSP2: Attagene TRANS-FACTORIAL Multi-Species (XSP2) HepG2 Assay for frog Thyroid hormone Receptor alpha (TRa) (AID 2283839).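 Also: AC50 reflects induction of frog TRa-driven reporter mRNA above DMSO baseline.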 The gist of the method: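 Chimeric frog TRα-GAL4 activity in human liver cells measures reporter transcript induction 24 h post-dose. Detection uses RT-PCR, HpaI-digested labelled products and fluorescence capillary electrophoresis; DMSO serves as negative control.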

The target of assay [18] is human Thyroid hormone Receptor beta (TRb), THRB (gene 7068) (UniProt P10828). As to the kind of experiment: ATG_hTRb_XSP2: Attagene TRANS-FACTORIAL Multi-Species (XSP2) HepG2 Assay for human Thyroid hormone Receptor beta (TRb) (AID 2283840).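 Also: actives raise reporter mRNA so potency reflects agonist-like gain of signal.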 Put shortly:
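Gain-of-signal reporter transcription, referenced to DMSO, was measured in transiently transfected HepG2 after 24 h exposure; labeled RT-PCR products were resolved by capillary electrophoresis. Assay medium included 3 nM 6-alpha-fluorotestosterone and 1.5 nM norgestrel.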

zebrafish Thyroid Hormone Receptor alpha (TRa), thraa (gene 30670), sequence (Q98867 whole entry, looked up, the tested form may be a part): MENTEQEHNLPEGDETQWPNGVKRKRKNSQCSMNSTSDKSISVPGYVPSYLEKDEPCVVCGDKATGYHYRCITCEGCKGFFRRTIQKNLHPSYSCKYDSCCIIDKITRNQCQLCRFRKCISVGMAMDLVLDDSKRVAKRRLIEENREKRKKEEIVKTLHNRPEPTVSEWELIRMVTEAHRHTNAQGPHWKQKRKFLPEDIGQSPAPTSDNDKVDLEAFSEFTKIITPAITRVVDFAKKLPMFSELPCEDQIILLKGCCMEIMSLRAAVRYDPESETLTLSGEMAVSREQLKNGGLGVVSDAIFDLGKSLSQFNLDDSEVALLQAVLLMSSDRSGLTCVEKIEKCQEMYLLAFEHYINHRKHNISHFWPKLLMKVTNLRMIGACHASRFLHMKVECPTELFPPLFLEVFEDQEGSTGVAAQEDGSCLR
Peroxisome proliferator-activated receptor gamma (Homo sapiens), sequence (P37231 whole entry, looked up, the tested form may be a part): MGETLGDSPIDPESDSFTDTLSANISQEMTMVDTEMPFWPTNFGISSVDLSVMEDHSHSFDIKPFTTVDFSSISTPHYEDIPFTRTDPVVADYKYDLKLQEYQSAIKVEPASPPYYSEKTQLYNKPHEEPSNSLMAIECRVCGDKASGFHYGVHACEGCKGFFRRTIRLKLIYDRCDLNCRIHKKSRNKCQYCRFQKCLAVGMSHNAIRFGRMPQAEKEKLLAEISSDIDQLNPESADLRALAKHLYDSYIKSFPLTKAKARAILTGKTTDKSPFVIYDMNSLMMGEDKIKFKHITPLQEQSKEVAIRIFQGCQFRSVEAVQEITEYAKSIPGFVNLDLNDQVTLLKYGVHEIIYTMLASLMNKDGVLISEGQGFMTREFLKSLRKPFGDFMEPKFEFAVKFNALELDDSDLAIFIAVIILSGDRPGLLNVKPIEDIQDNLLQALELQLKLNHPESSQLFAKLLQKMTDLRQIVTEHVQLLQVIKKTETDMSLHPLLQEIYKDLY
human Thyroid hormone Receptor alpha (TRa), THRA (gene 7067), sequence (P10827 whole entry, looked up, the tested form may be a part): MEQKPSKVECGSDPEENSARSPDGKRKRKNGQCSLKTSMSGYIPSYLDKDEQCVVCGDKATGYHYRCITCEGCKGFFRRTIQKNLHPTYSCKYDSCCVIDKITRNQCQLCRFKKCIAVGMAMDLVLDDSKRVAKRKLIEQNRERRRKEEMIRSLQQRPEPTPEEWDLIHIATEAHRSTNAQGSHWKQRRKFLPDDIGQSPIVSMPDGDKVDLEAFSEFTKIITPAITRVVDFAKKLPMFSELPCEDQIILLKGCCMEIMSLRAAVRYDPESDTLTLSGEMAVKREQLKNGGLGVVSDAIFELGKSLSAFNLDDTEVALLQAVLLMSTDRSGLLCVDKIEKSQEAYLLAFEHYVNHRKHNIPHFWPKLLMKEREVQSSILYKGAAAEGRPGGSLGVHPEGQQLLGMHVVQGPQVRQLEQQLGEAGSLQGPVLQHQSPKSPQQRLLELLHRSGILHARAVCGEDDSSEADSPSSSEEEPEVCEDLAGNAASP
human Thyroid hormone Receptor beta (TRb), THRB (gene 7068), sequence (P10828 whole entry, looked up): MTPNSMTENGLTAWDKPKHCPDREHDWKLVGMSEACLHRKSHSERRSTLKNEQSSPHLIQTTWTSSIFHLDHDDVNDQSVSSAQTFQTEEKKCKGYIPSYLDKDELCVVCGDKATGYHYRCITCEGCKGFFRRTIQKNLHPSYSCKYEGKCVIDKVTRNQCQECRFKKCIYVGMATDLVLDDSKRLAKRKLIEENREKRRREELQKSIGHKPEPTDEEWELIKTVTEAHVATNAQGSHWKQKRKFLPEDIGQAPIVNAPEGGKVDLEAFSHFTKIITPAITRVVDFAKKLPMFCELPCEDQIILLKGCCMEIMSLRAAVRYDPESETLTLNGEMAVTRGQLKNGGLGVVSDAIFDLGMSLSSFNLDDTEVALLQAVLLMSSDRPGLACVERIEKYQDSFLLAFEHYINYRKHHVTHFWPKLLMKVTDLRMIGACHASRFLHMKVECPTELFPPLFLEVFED
mouse Peroxisome Proliferator-activated Receptor gamma (PPARg), Pparg (gene 19016), sequence (P37238 whole entry, looked up, the tested form may be a part): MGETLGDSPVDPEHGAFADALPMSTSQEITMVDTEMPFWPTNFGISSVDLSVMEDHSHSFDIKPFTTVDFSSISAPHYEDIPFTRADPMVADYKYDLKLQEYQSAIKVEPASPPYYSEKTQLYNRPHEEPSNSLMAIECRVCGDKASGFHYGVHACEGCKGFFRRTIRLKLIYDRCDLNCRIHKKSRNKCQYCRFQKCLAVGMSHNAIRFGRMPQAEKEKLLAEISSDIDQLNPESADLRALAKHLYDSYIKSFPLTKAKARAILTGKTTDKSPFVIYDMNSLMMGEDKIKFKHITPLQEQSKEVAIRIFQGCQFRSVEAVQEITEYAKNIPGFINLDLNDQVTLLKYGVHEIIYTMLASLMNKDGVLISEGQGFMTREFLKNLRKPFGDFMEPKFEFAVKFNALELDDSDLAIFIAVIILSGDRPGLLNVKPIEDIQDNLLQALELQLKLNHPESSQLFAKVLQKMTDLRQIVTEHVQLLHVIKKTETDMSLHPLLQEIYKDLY
Estrogen receptor (Homo sapiens), sequence (P03372 whole entry, looked up, the tested form may be a part): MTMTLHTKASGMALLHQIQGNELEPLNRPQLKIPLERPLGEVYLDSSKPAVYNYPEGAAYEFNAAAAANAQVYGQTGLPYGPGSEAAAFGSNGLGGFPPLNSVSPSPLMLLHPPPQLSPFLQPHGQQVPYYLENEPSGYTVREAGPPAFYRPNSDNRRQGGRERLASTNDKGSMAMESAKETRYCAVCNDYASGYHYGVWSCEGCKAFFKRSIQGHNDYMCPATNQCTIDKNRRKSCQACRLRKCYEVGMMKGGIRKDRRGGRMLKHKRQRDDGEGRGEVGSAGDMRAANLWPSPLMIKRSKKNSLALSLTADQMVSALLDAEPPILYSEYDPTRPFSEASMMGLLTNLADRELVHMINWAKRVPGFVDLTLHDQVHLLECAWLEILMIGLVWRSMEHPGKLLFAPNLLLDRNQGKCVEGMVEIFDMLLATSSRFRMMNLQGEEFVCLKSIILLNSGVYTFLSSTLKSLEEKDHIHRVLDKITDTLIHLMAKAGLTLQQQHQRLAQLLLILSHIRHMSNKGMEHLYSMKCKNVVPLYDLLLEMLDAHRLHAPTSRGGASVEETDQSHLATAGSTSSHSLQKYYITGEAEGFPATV
Nuclear receptor subfamily 1 group I member 2 (Mus musculus), sequence (O54915 whole entry, looked up): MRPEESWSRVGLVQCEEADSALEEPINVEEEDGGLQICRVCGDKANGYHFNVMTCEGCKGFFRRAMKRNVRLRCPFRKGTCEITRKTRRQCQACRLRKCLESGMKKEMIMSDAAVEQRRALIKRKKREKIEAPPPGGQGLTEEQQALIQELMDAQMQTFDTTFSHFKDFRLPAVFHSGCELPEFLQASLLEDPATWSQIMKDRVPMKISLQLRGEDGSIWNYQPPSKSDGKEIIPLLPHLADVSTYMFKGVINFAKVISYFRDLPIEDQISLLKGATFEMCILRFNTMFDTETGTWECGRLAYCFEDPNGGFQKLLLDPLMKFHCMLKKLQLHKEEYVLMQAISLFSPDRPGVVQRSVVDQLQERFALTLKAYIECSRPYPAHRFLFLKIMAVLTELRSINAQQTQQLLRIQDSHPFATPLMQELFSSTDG
frog Thyroid hormone Receptor alpha (TRa), thra-a (gene 397942), sequence (P15204 whole entry, looked up, the tested form may be a part): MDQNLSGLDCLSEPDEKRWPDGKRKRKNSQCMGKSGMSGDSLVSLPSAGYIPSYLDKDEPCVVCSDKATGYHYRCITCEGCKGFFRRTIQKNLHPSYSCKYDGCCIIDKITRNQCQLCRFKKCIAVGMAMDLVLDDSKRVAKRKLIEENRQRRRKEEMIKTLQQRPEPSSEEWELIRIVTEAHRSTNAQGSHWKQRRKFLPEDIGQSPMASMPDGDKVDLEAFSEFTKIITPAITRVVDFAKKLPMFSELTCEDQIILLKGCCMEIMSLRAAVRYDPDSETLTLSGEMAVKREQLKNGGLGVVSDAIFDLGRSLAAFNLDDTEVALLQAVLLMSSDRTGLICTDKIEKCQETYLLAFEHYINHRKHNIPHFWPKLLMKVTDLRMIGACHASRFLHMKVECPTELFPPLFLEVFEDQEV
zebrafish Thyroid Hormone Receptor beta (TRb), thrb (gene 30607), sequence (Q9PVE4 whole entry, looked up, the tested form may be a part): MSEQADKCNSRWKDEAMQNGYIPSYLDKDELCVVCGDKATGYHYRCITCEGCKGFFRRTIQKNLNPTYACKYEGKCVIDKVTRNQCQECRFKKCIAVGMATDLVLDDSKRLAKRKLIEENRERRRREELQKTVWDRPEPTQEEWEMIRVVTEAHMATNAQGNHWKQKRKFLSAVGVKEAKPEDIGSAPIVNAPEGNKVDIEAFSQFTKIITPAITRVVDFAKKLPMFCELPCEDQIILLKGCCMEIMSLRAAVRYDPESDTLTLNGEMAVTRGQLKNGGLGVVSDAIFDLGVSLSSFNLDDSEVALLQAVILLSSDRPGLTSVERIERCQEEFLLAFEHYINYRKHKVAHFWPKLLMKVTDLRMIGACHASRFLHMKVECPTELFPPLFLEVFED

`CCOP(=S)(OCC)SCSCC`: the outcome in assay [1] and in [2] was inactive.

Consider `ClC1=C(Cl)C2(Cl)C3C(Cl)C(Cl)CC3C1(Cl)C2(Cl)Cl` (configuration not stated), for which the outcome in assay [1] was inactive. In assay [2], the AC50 (in general, the concentration giving half of the maximal activity seen) is 9.92 µM (active).

Take `O=c1ssc(Cl)c1Cl`: the AC50 was 9.92 µM (active) in [1] and 80.9 µM (active) in assay [2].

Take `OCC(F)(F)OC(F)(F)C(F)(F)OC(F)(F)C(F)(F)OC(F)(F)F`: the outcome in assay [1] was inactive.

On to `CCOP(=S)(OCC)SCS(=O)(=O)CC`, for which the AC50 was 39.2 µM (active) in assay [3] and 43 µM (active) in [4].

Take `CO/N=C(/C(=O)OC)c1ccccc1COc1ccccc1C`: the AC50 in assay [1] is 7.83 µM (active). In assay [2], the result was inactive.

Consider `O=S(=O)(F)C(F)(F)C(F)(F)C(F)(F)C(F)(F)C(F)(F)C(F)(F)C(F)(F)C(F)(F)F`, for which the result in [1] was inactive.

Turning to `OCC(F)(F)OC(F)(F)C(F)(F)OC(F)(F)C(F)(F)OC(F)(F)CO`, in assay [1], the outcome was inactive.

On to `O=[N+]([O-])c1ccc(Cl)c(Cl)c1`, for which the result in assay [2] was inactive.

In the case of `O=S(=O)(c1ccc(O)cc1)c1ccc(O)cc1`, the AC50 in assay [5] was 8.07 µM (active); in assay [6] it was 1.87 µM (active) and 2.38 µM (active); in [7] it was 26.9 µM (active) and 5.73 µM (active); in assay [8], 8.88 µM (active) and 28.6 µM (active); in [9], 33.1 µM (active) and 63.1 µM (active); in assay [17], 100 µM (active). The call in assay [5], in assay [10], in assay [11], in [12], in assay [13] and in assay [14] was inactive. Further, the outcome in assay [15], in [16] and in assay [18] was inactive.

With `CCOC(=O)c1ccccc1C(=O)OCC`, the outcome in [3] and in assay [4] was inactive.

With `O=P(OCC(Br)CBr)(OCC(Br)CBr)OCC(Br)CBr` (configuration not stated), the outcome in assay [1] was inactive.
